# High-throughput results as filed in PubChem.
# CIT2-GFP yeast – modulators of CIT2-GFP expression in yeast, primary screen, S. cerevisiae, GFP fusion, multiplex flow cytometry, MLPCN library; hit rate 0.065% among 320,000; AID 2029, 2009; GFP response vs DMSO, % at 10 µM; S. cerevisiae CIT2-GFP strain, 3 h; 100 means same as DMSO wells;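 active means GFP response relative to DMSO above a set limit, near the screen mean plus 3 SD, cut at about 150% in these data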;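 further: ratio of well median GFP fluorescence to mean of DMSO wells on the plate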
# RPL19A-GFP yeast – RPL19A-GFP expression modulators in yeast, primary screen, cell-based, S. cerevisiae, multiplex flow cytometry, MLPCN; S. cerevisiae RPL19A-GFP strain, 3 h; hits give low values; percent response vs DMSO, % at 10 µM; hit rate 0.3% among 330,000; AID 2025, 2009;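 active means percent response vs DMSO below 50%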;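 further: median channel GFP fluorescence of the barcoded RPL19A-GFP strain; ratio of sample median GFP to plate DMSO average so 100% = DMSO; lower means less RPL19A-GFP as with rapamycin TOR inhibition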
# MEP2-GFP yeast – modulators of MEP2-GFP levels in yeast, primary screen, S. cerevisiae, multiplex flow cytometry, MLPCN library. S. cerevisiae MEP2-GFP strain, 3 h; 100% = DMSO control level. GFP response vs DMSO, % at 10 µM. hit rate 0.51% among 330,000. AID 2016, 2009;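 active means GFP response versus DMSO above a set limit, roughly screen mean plus 3 SD, cut at about 180% in these data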;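 further: median GFP fluorescence of the barcode-gated MEP2-GFP cells per well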
# LAP4-GFP MLPCN – modulators of LAP4-GFP expression in yeast, primary screen, S. cerevisiae, multiplex flow cytometry, MLPCN library; hit rate 0.34% among 320,000; GFP response vs DMSO, % at 10 µM; AID 2023, 2009; 3 h; median GFP as percent of DMSO wells;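 active means GFP response vs DMSO above a set limit, about the screen mean plus 3 SD, cut at about 150% in these data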
# AGP1 TOR yeast – modulators of AGP1-GFP expression in yeast TOR pathway, primary screen, cell-based, multiplex flow cytometry, S. cerevisiae, MLPCN library; 3 h; GFP as percent of DMSO wells; GFP response vs DMSO, % at 10 µM; hit rate 0.02% among 320,000;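 active means GFP response relative to DMSO above a set limit, near screen average plus 3 SD, cut at about 150% in these data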;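 further: median GFP channel fluorescence of the gated AGP1 strain per well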
# LAP4-GFP pick2 – LAP4-GFP expression modulators in yeast, confirmation, cell-based, second cherry pick, flow cytometry; shares compounds with LAP4-GFP MLPCN; S. cerevisiae LAP4-GFP strain, 3 h; GFP response vs DMSO, % at 10 µM; hit rate 20% among 590; AID 2621, 2010;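 active means GFP signal as percent of the solvent control above about 150%, meaning raised reporter expression, limit read from the data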;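 further: ratio of well median GFP fluorescence to plate DMSO mean so 100% = DMSO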
# MEP2-GFP pick2 – modulators of MEP2-GFP levels in yeast, confirmation, S. cerevisiae, flow cytometry GFP, second cherry picks; shares compounds with LAP4-GFP MLPCN; S. cerevisiae MEP2-GFP strain, 3 h; GFP response vs DMSO, % at 10 µM; hit rate 10% among 590;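 active means GFP signal above 150% of the solvent control wells, that is a rise of more than half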;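 further: median channel GFP fluorescence of all gated yeast cells per well; ratio of median GFP to plate DMSO average so 100% = DMSO level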
# RPL19A-GFP pick2 – RPL19A-GFP modulators in TOR pathway yeast, confirmation, cell-based, S. cerevisiae, flow cytometry, second cherry pick | shares compounds with LAP4-GFP MLPCN | S. cerevisiae RPL19A-GFP strain, 3 h; hits give low values; 100% means same as DMSO wells | GFP response vs DMSO, % at 10 µM | hit rate 3% among 590 | AID 2623, 2010;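 active means under 65% GFP response relative to DMSO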;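 further: median GFP channel fluorescence per well over the all cells gate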
# CIT2-GFP pick2 – modulators of CIT2-GFP expression in yeast, confirmation, flow cytometry, second cherry pick, single plex; shares compounds with LAP4-GFP MLPCN; S. cerevisiae CIT2-GFP strain, 3 h; DMSO control wells read 100%; GFP response vs DMSO, % at 10 µM; hit rate 8% among 590;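 active means GFP response vs DMSO above about 150%, limit read from the data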;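 further: median green fluorescence per well over all gated yeast cells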
# AGP1-GFP pick2 – AGP1-GFP expression modulators, hit retest, confirmation, cell-based, flow cytometry, S. cerevisiae, cherry pick set 2; shares compounds with LAP4-GFP MLPCN; S. cerevisiae AGP1-GFP strain, 3 h; percent response vs DMSO, % at 10 µM; 590 tested, under 10 active;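 active means over 150 percent of DMSO response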;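 further: median GFP channel fluorescence over all cells without mother daughter split; sample median GFP divided by mean DMSO control so 100% equals DMSO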
# Yeast autofluor – compound autofluorescence in yeast s288c, dose response, artefact control for yeast TOR pathway GFP screen, s288c strain | shares compounds with LAP4-GFP MLPCN | S. cerevisiae s288c, 520 nm autofluorescence, flow cytometry, 3 h; hits give high values; zero means same as solvent-only cells | fluorescence change (kMESF span) at 33 µM | 610 tested, under 10 active;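 active means fluorescence span over the dose series, or activity score, above about 33, limit read from the data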
# Yeast autofl DR – autofluorescence of compounds in yeast s288c, dose response, artefact control for yeast TOR pathway GFP screen, primary hits, KU SAR, s288c parental; fluorescence change (span) at 33 µM; 110 tested, under 10 active; S. cerevisiae s288c parental, compound autofluorescence, flow cytometry, 3 h; shares compounds with LAP4-GFP MLPCN; AID 488829, 2010;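 active means fluorescence change span, or the activity score built from it, above 25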
# TORC1 bypass gr – wild-type yeast growth inhibition sparing TORC1 bypass cells, mechanism study for yeast TOR pathway GFP screen, BY4741 wild type, TORC1 bypass strain | shares compounds with LAP4-GFP MLPCN | S. cerevisiae BY4741 spot growth rating, 48-72 h; hits give low values | growth rating (0-3) at 30 µM | 120 tested, under 10 active | AID 504456, 2011;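 active means growth rating at most 1 for wild type yeast while the TORC1 bypass strain still grows fully, rated 3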
# * hit, by the source's call; / = no result given. Compounds with a hit are over-represented: about 0.92% of the library has one in this group of screens.
SMILES,CIT2-GFP yeast,RPL19A-GFP yeast,MEP2-GFP yeast,LAP4-GFP MLPCN,AGP1 TOR yeast,LAP4-GFP pick2,MEP2-GFP pick2,RPL19A-GFP pick2,CIT2-GFP pick2,AGP1-GFP pick2,Yeast autofluor,others
O=C(Nc1cccc(-c2csc(Nc3cccc(C(F)(F)F)c3)n2)c1)c1ccccc1,107,102,100,141,93,/,/,/,/,/,/,
CCOC(=O)N/N=C\c1ccc(OC/C=C/c2ccccc2)cc1,82,112,105,76,85,/,/,/,/,/,/,
COc1ccc(CNc2nc(-c3cccnc3)nn2C(C)=O)cc1,108,101,111,101,106,/,/,/,/,/,/,
COC(=O)Cc1csc(NC(=O)CSc2nncn2C)n1,82,88,106,169*,109,131,100,100,110,99,/,
CC(C)C[C@H](N)C(=O)N1CCC(C(=O)N[C@H](C(=O)NCc2ccc(F)cc2)C(C)C)CC1,96,98,109,102,104,/,/,/,/,/,/,
CNc1nc(N)c([N+](=O)[O-])c(Nc2cccc(Cl)c2)n1,121,93,109,114,96,/,/,/,/,/,/,Yeast autofl DR=0.36;TORC1 bypass gr=3
CCN(CC)c1ccc(C(=O)O)cc1,97,98,96,99,93,/,/,/,/,/,/,
CCC(NS(=O)(=O)c1ccc(OC)cc1)C(=O)NCCc1ccccc1 (stereo unspecified),97,100,101,99,91,/,/,/,/,/,/,
C=CCN1C(=O)/C(=C/c2ccc(-c3ccc(F)cc3)o2)SC1=S,96,102,99,163*,83,169*,131,99,111,102,1.2,
CCS(=O)(=O)C1=NN2C(=N)/C(=C\c3ccc(OC(=O)c4ccco4)c(Br)c3)C(=O)N=C2S1,111,106,102,97,114,/,/,/,/,/,/,
O=[N+]([O-])c1cc(CN2CCN(c3cccc(C(F)(F)F)c3)CC2)c2cccnc2c1O,114,88,116,214*,/,/,/,/,/,/,0.91,
COc1ccc(/C=C/C(=O)c2c(O)cc(C)oc2=O)c(OC)c1,109,98,105,104,103,/,/,/,/,/,/,
O=[N+]([O-])c1ccc(Sc2nc3ccccc3o2)c([N+](=O)[O-])c1,107,102,98,165*,98,/,/,/,/,/,0.51,
